Hit rate of the full screen: of about 5,500 compounds, about 2,000 (36%) were called active. Another 18% or so got no clear call; they are omitted. Rule as the data show it: active = normalized growth mostly below about 0.91 (no sharp cut-off); inconclusive = no clear call, values can overlap the other calls; inactive = mostly above about 0.92. The list shows a part of the results.
Experiment: chemical genetic growth profiling, strain panel (AID 1159580);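 also: tested at 20 µM; growth read once vehicle control cultures reached saturation at 30 °C; 1 = growth at the plate median or of vehicle wells; lower values mean less growth of the strain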
Conditions: growth OD
[1] = S. cerevisiae deletion strains, locus YGR078C, strain PAC10, active compounds read low
[2] = S. cerevisiae deletion strains, locus YJR075W, strain HOC1, active compounds read low
[3] = S. cerevisiae deletion strains, locus YNL128W, strain TEP1, active compounds read low
[4] = S. cerevisiae deletion strains, locus YNL153C, strain GIM3, active compounds read low
[5] = S. cerevisiae deletion strains, locus YNL322C, strain KRE1, active compounds read low
[6] = S. cerevisiae deletion strains, locus YPL055C, strain LGE1, active compounds read low
[7] = S. cerevisiae deletion strains, locus YAL013W, strain DEP1, active compounds read low
[8] = S. cerevisiae deletion strains, locus YBR229C, strain ROT2, active compounds read low
[9] = S. cerevisiae deletion strains, locus YDL101C, strain DUN1, active compounds read low
[10] = S. cerevisiae deletion strains, locus YDR150W, strain NUM1, active compounds read low
[11] = S. cerevisiae deletion strains, locus YEL061C, strain CIN8, active compounds read low
[12] = S. cerevisiae deletion strains, locus YHR030C, strain SLT2, active compounds read low
[13] = S. cerevisiae deletion strains, locus YJR043C, strain POL32, active compounds read low
[14] = S. cerevisiae deletion strains, locus YKL190W, strain CNB1, active compounds read low
[15] = S. cerevisiae deletion strains, locus YLR039C, strain RIC1, active compounds read low
[16] = S. cerevisiae deletion strains, locus YLR262C, strain YPT6, active compounds read low
[17] = S. cerevisiae deletion strains, locus YMR263W, strain SAP30, active compounds read low
[18] = S. cerevisiae deletion strains, locus YPL241C, strain CIN2, active compounds read low

Measured: normalized growth

CN(C)C(=O)N=NC(=O)N(C)C
inactive: S. cerevisiae deletion strains, locus YAL040C, strain CLN3, active compounds read low 0.985 | S. cerevisiae deletion strains, locus YCL061C, strain MRC1 (second series), active compounds read low 0.994 | S. cerevisiae deletion strains, locus YDR363W, strain ESC2, active compounds read low 1.04 | S. cerevisiae deletion strains, locus YER002W, strain NOP16, active compounds read low 1.03 | [1] 0.99 | [2] 1.02 | [3] 0.983 | [4] 0.968 | S. cerevisiae deletion strains, locus YNL175C, strain NOP13, active compounds read low 0.996 | S. cerevisiae deletion strains, locus YNL197C, strain WHI3, active compounds read low 0.984 | S. cerevisiae deletion strains, locus YNL224C, strain SQS1, active compounds read low 1.01 | [5] 1.02 | S. cerevisiae deletion strains, locus YOR083W, strain WHI5 (second series), active compounds read low 0.968 | [6] 1.06

O=C1CC2(CCCC2)C(=O)N1CCNc1nccc(C(F)(F)F)n1
inactive: [7] 1.01 | [8] 0.991 | S. cerevisiae deletion strains, locus YCL061C, strain MRC1, active compounds read low 0.977 | [9] 0.985 | [10] 1.05 | [11] 1.01 | [1] 0.982 | [12] 0.994 | S. cerevisiae deletion strains, locus YHR087W, strain rtc3, active compounds read low 1.03 | S. cerevisiae deletion strains, locus YJL187C, strain SWE1, active compounds read low 0.995 | [13] 0.999 | [2] 0.97 | [14] 0.984 | [15] 0.935 | S. cerevisiae deletion strains, locus YLR058C, strain SHM2 (second series), active compounds read low 0.975 | S. cerevisiae deletion strains, locus YLR085C, strain ARP6, active compounds read low 0.999 | [16] 0.972 | S. cerevisiae deletion strains, locus YML094W, strain GIM5, active compounds read low 1 | S. cerevisiae deletion strains, locus YMR219W, strain ESC1, active compounds read low 0.997 | [17] 1.01 | [3] 0.989 | [4] 1.01 | S. cerevisiae deletion strains, locus YNL298W, strain CLA4 (second series), active compounds read low 0.964 | [5] 0.993 | S. cerevisiae deletion strains, locus YNR030W, strain Alg12, active compounds read low 0.986 | [6] 1.03 | [18] 1 | S. cerevisiae deletion strains, locus YPR135W, strain CTF4, active compounds read low 0.941

COc1cc(-c2oc3cc(O)ccc3c(=O)c2O)cc(OC)c1OC
inactive: [7] 1.01 | S. cerevisiae deletion strains, locus YBR021W, strain FUR4, active compounds read low 1.02 | [8] 1.01 | S. cerevisiae deletion strains, locus YCL029C, strain bik1, active compounds read low 1.01 | S. cerevisiae deletion strains, locus YDL035C, strain GPR1, active compounds read low 1 | S. cerevisiae deletion strains, locus YDL074C, strain BRE1, active compounds read low 0.996 | [9] 0.999 | S. cerevisiae deletion strains, locus YDL134C, strain PPH21, active compounds read low 1 | S. cerevisiae deletion strains, locus YDL185W, strain tfp1, active compounds read low 0.996 | S. cerevisiae deletion strains, locus YDL192W, strain arf1, active compounds read low 0.999 | S. cerevisiae deletion strains, locus YDR101C, strain arx1, active compounds read low 1 | [10] 1.01 | S. cerevisiae deletion strains, locus YDR162C, strain NBP2, active compounds read low 0.989 | S. cerevisiae deletion strains, locus YDR318W, strain mcm21, active compounds read low 1.02 | S. cerevisiae deletion strains, locus YDR388W, active compounds read low 0.999 | S. cerevisiae deletion strains, locus YDR502C, strain sam2, active compounds read low 1 | [11] 0.998 | S. cerevisiae deletion strains, locus YER110C, active compounds read low 1.01 | S. cerevisiae deletion strains, locus YER155C, strain BEM2, active compounds read low 1.02 | S. cerevisiae deletion strains, locus YER167W, strain BCK2, active compounds read low 1.02 | S. cerevisiae deletion strains, locus YGL078C, strain dbp3, active compounds read low 0.995 | S. cerevisiae deletion strains, locus YGL086W, strain mad1, active compounds read low 1.02 | S. cerevisiae deletion strains, locus YGL248W, strain PDE1, active compounds read low 1 | [1] 0.989 | S. cerevisiae deletion strains, locus YGR135W, strain pre9, active compounds read low 0.981 | S. cerevisiae deletion strains, locus YGR229C, strain SMI1, active compounds read low 0.98 | S. cerevisiae deletion strains, locus YGR252W, strain gcn5, active compounds read low 1.06 | [12] 1.01 | S. cerevisiae deletion strains, locus YHR079C, strain IRE1 (second series), active compounds read low 1.01 | S. cerevisiae deletion strains, locus YHR094C, strain hxt1, active compounds read low 1.01 | S. cerevisiae deletion strains, locus YHR129C, strain ARP1, active compounds read low 0.998 | S. cerevisiae deletion strains, locus YHR200W, strain rpn10, active compounds read low 1.01 | S. cerevisiae deletion strains, locus YIL066C, strain RNR3, active compounds read low 1 | S. cerevisiae deletion strains, locus YIL073C, strain SPO22, active compounds read low 1.05 | S. cerevisiae deletion strains, locus YIL125W, strain kgd1, active compounds read low 1.01 | S. cerevisiae deletion strains, locus YIR030C, strain dcg1, active compounds read low 1.01 | S. cerevisiae deletion strains, locus YJL095W, strain BCK1, active compounds read low 0.984 | S. cerevisiae deletion strains, locus YJL134W, strain LCB3, active compounds read low 0.996 | S. cerevisiae deletion strains, locus YJL168C, strain set2, active compounds read low 1.01 | S. cerevisiae deletion strains, locus YJL187C, strain SWE1 (second series), active compounds read low 0.99 | [13] 1.01 | [2] 1.01 | S. cerevisiae deletion strains, locus YKL009W, strain mrt4, active compounds read low 1.04 | S. cerevisiae deletion strains, locus YKL068W, active compounds read low 0.998 | S. cerevisiae deletion strains, locus YKL085W, strain MDH1 (second series), active compounds read low 1.02 | S. cerevisiae deletion strains, locus YKL085W, strain MDH1, active compounds read low 1.02 | [14] 1.01 | S. cerevisiae deletion strains, locus YKR001C, strain vps1, active compounds read low 1.01 | [15] 1.02 | S. cerevisiae deletion strains, locus YLR058C, strain SHM2, active compounds read low 0.999 | S. cerevisiae deletion strains, locus YLR102C, strain apc9, active compounds read low 1.01 | [16] 0.979 | S. cerevisiae deletion strains, locus YLR268W, strain sec22, active compounds read low 1 | S. cerevisiae deletion strains, locus YLR330W, strain CHS5, active compounds read low 1 | S. cerevisiae deletion strains, locus YLR342W, strain FKS1 (second series), active compounds read low 1.05 | S. cerevisiae deletion strains, locus YLR371W, strain rom2, active compounds read low 1.02 | S. cerevisiae deletion strains, locus YLR418C, strain cdc73, active compounds read low 0.974 | S. cerevisiae deletion strains, locus YML016C, strain PPZ1, active compounds read low 1 | S. cerevisiae deletion strains, locus YML032C, strain rad52, active compounds read low 1.03 | S. cerevisiae deletion strains, locus YML124C, strain tub3, active compounds read low 1.01 | S. cerevisiae deletion strains, locus YMR078C, strain ctf18, active compounds read low 1.02 | S. cerevisiae deletion strains, locus YMR223W, strain ubp8, active compounds read low 1.01 | [17] 1.01 | S. cerevisiae deletion strains, locus YMR307W, strain GAS1, active compounds read low 0.995 | S. cerevisiae deletion strains, locus YNL067W, strain RPL9B, active compounds read low 0.986 | [3] 0.996 | [4] 0.986 | S. cerevisiae deletion strains, locus YNL233W, strain BNI4, active compounds read low 0.969 | S. cerevisiae deletion strains, locus YNL250W, strain rad50, active compounds read low 1 | S. cerevisiae deletion strains, locus YNL271C, strain bni1, active compounds read low 1.02 | S. cerevisiae deletion strains, locus YNL298W, strain CLA4, active compounds read low 1.01 | S. cerevisiae deletion strains, locus YNL307C, strain MCK1, active compounds read low 1.02 | [5] 1 | S. cerevisiae deletion strains, locus YNR052C, strain pop2, active compounds read low 1.02 | S. cerevisiae deletion strains, locus YOL006C, strain TOP1, active compounds read low 0.999 | S. cerevisiae deletion strains, locus YOL012C, strain htz1 1.14 | S. cerevisiae deletion strains, locus YOL147C, strain pex11, active compounds read low 1.01 | S. cerevisiae deletion strains, locus YOR061W, strain CKA2, active compounds read low 1 | S. cerevisiae deletion strains, locus YOR069W, strain VPS5, active compounds read low 1 | S. cerevisiae deletion strains, locus YOR136W, strain idh2, active compounds read low 1.02 | S. cerevisiae deletion strains, locus YOR144C, strain elg1, active compounds read low 1 | S. cerevisiae deletion strains, locus YOR184W, strain ser1, active compounds read low 1.04 | S. cerevisiae deletion strains, locus YOR316C, strain cot1, active compounds read low 1 | [6] 1 | [18] 1.01 | S. cerevisiae deletion strains, locus YPR119W, strain clb2, active compounds read low 1 | S. cerevisiae deletion strains, locus YPR141C, strain kar3, active compounds read low 1.01 | S. cerevisiae deletion strains, locus YPR163C, strain tif3, active compounds read low 0.991 | S. cerevisiae deletion strains, locus YPR167C, strain met16, active compounds read low 1.01 | S. cerevisiae deletion strains, strain wtn01, active compounds read low 1 | S. cerevisiae strains, strain wild type, active compounds read low 0.994
